# Bioassay records from PubChem BioAssay.
# The full list was thinned out, with hits kept by preference.
# ST2 inh – blocks human ST2 binding to IL-33 | AID 1259354 | inhibition, % for hits at 17 µM | 2.3% of 78,000 active | AlphaLISA ST2-Fc/biotin-IL-33 interaction, 1 h; in the data active = inhibition above about 30%
# Target sequence (Q01638 whole entry, looked up): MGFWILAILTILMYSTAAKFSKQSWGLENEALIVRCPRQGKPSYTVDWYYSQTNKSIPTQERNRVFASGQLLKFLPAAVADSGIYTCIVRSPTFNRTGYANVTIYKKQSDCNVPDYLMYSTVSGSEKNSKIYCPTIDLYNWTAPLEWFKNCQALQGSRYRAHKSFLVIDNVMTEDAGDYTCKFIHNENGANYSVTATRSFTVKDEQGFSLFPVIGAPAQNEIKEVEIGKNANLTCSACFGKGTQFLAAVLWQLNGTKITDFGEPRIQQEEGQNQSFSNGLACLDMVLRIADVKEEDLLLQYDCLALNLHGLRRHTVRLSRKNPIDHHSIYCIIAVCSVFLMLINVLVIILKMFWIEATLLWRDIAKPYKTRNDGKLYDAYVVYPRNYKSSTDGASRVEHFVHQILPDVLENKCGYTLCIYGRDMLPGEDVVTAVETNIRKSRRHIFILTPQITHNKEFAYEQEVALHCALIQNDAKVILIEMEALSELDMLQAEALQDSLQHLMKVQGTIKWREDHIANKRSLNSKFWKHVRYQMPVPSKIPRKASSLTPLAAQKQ
# An asterisk follows results filed as active; i = inactive; ! = not active in a repeat.
SMILES,ST2 inh
O=C(O)c1cc(-c2ccc(Br)cc2)nc2ccc(Cl)cc12,i
COc1ccc(/C=C2\N=C(c3ccc(C)c([N+](=O)[O-])c3)OC2=O)cc1,i
Cc1ccc2nc(-c3c[nH]c4ccccc34)c(NC3CCCC3)n2c1,i
CCN(Cc1ccccc1)S(=O)(=O)c1ccc(OC)c(OC)c1,i
COc1ccc(/C=C2\CC(c3ccccc3)=CC2=O)cc1,52%*
Cc1ccc2[nH]c3c(c2c1)CCCC3=O,i
O=C(O)C[C@@H]1CCN(C(=O)c2ccco2)C[C@@H]1CCN1CCN(c2ccccc2)CC1,i
O=C(Nc1ccc([N+](=O)[O-])cc1)c1cc2ccccc2o1,i
COc1ccc2nc3oc(C(=O)Nc4ccc(OC)c(Cl)c4)cc3cc2c1,37%*
CN(C)CC1(O)CCCN(S(=O)(=O)c2ccc(-c3ccccc3)cc2)CC1 (configuration not stated),i
Cc1cc2nc(-c3ccc(C)c(NC(=O)C(C)C)c3)oc2cc1C,i
Cc1ccc(N(C(=O)Cc2ccc(F)cc2)C2C=CS(=O)(=O)C2)cc1C (configuration not stated),i
COc1ccc(CNC2(CN3CCOCC3)CCCCC2)cc1OC,i
N#Cc1nc(COc2ccccc2Cl)oc1N1CCN(Cc2ccccc2)CC1,58%*
O=C(c1ccc(N2CCC(NCC3(c4ccccc4)CCOCC3)CC2)cc1)N1CCCC(O)C1 (configuration not stated),i
COC(=O)C1C(=O)C2=C(CC1C)NC(C)=C(C(=O)OC1CCCCC1)C2c1cccs1 (configuration not stated),i
Cc1cc(C(=O)N2CCC(n3nc(C)cc3C)C2)c2ccc(F)cc2n1 (configuration not stated),i
COc1ccc(N2C(=O)CC(Sc3ccccc3C(=O)O)C2=O)cc1 (configuration not stated),i
O=C(CCCn1c(=O)[nH]c2ccc(Br)cc2c1=O)NCCc1ccc(Cl)cc1,i
CC(CC(=O)N1CCCc2ccccc21)c1ccccc1 (configuration not stated),i
COc1cccc(/C=C2/SC(=Nc3ccccc3)NC2=O)c1,i
O=C(CC[C@@H]1CNC(=O)[C@@H]2C[C@H](NC(=O)Nc3ccc(F)cc3F)CN12)NCc1ccc(F)cc1,71%*
CC1CN(CC(=O)NC2CCCCC2)CC(C)O1 (configuration not stated),i
Cn1cc(CN2CCCC(C(N)=O)C2)c(-c2ccc(Oc3ccccc3)cc2)n1 (configuration not stated),i
COc1ccc2cc3cc(C(=O)Nc4cc(Cl)ccc4OC)oc3nc2c1,i
SMILES,ST2 inh
COc1cccc(NC(=O)CSc2nnc3ccccn23)c1,i
O=C(CN1C(=O)/C(=C\c2cccc(Cl)c2)Sc2ccccc21)NCc1cccnc1,i
O=C(Nc1cccc(-c2cccc(Cl)c2)c1)C1CCN(C(=O)C2CC=CCC2)CC1 (configuration not stated),i
O=C(C1CCCC1)N1CC[C@H](c2nc3ccc(F)cc3[nH]2)C1,i
CCN(CC)S(=O)(=O)c1ccc(C(=O)N2CCN=C2SCc2cc(C)ccc2C)cc1,i
COc1ccc(C(=O)N=c2sc3cc(F)ccc3n2C)c(OC)c1,i
COc1cc(Br)c(Br)c(C=Nc2ccc(F)cc2)c1O,i
CCOc1ccc(/C=C2\SC(=O)N(CC(=O)N3CCOCC3)C2=O)cc1OCC,i
O[C@@H]1CN(Cc2cccn2-c2ccccn2)CC[C@H]1c1ccc2c(c1)OCO2,i
CCc1nc2cc3nc(CC)c(C)c(C(=O)O)c3cc2c(C(=O)O)c1C,i
CCn1c(C(=O)O)c(CC(=O)N(C)c2ccc(F)cc2)c2ccccc21,i
COc1ccc(NC(=O)N[C@H]2C[C@H]3C(=O)N[C@H](Cc4ccccc4)C(=O)N3C2)cc1,i
CCN(CC)C(=O)[C@@H](C)C1CC[C@@]2(C)CC[C@H](NC(=O)c3ccncc3)[C@@H](C)[C@@H]2[C@H]1O (some centres not stated),49%*
c1cc2c(cc1-c1ccc3[nH]ncc3c1)OCCO2,i
C=CCNc1ccccc1C(=O)N(C)Cc1ccc(CC)cn1,i
CC(=O)Nc1ccc(-c2nc3ccc(NC(C)=O)cc3[nH]2)cc1,i
CCC1CN(Cc2c(Cl)ccc(O)c2Cl)CCN1C(C)C (configuration not stated),i
Cc1ccc(-n2c(=O)n(Cc3ccccc3)c3c(C(N)=O)nc(-c4ccc(F)cc4F)nc32)cc1C,i
Cc1ccc(N2C(=O)C3N=NN(CC(=O)Nc4ccc(C(C)C)cc4)C3C2=O)cc1 (configuration not stated),i
CCN(CCNS(C)(=O)=O)c1ccc(N)c(C)c1,35%*
O=C(Nc1ccccc1F)c1ccc(I)cc1,i
CCOC(=O)Oc1ccc2c(c1)oc(=O)c1ccccc12,i
Cc1noc(C)c1COC1CN(CC(C)C)C(=O)CN(C2CCN(C(C)C)CC2)C1 (configuration not stated),i
Cc1csc2ncc(C(=O)Nc3ccon3)c(=O)n12,97%*!
Cc1ccc(OCC(=O)Nc2ccc(N3CCCC3)cc2)cc1C,59%*
SMILES,ST2 inh
CCN(CC)CCNC(=O)C1c2cc(OC)c(OC)cc2C(=O)N(C)C1c1ccc(OC)cc1 (configuration not stated),i
O=C1C2=C(Nc3[nH]n(-c4ccccc4)c(=O)c3C2c2ccc([N+](=O)[O-])cc2)c2ccccc21 (configuration not stated),47%*
CCOc1ccc(C2C3=C(CCCC3=O)NC3=C2C(=O)c2ccccc23)cc1 (configuration not stated),36%*
CCN1C(=O)CC(c2ccccc2)Sc2ccccc21 (configuration not stated),i
COc1ccccc1N=Cc1cccc([N+](=O)[O-])c1O,i
Cc1ccc(-c2cc(C(=O)NC(C)Cc3cc(C)[nH]n3)[nH]n2)cc1 (configuration not stated),i
CC(=O)C1=C(c2ccccc2)C(=O)c2ccccc2C1=O,48%*
COc1ccc2nc(CNC(=O)c3ncc[nH]3)[nH]c2c1,i
COc1ccc(CN2C[C@H](O)C[C@H]2c2nc(CS(=O)(=O)c3ccc(C)cc3)no2)cc1,i
CC1CCc2nc(SC3CC(=O)N(c4ccccc4)C3=O)c(C#N)cc2C1 (configuration not stated),i
Cc1ccc2[nH]c(C(=O)O)c(CN3CCC(N4CCCC4=O)CC3)c2c1,i
COc1cc2c(cc1OC)CN(Cc1cc(OC)c(OC)cc1[N+](=O)[O-])CC2,i
CCCc1nnc(NC(=O)CN2C(=O)CCC2=O)s1,i
COc1ccc(-c2nnc(/C=C/c3ccccc3)o2)cc1,i
Fc1ccc(C2=NN(c3ccccc3)C(c3ccco3)C2)cc1 (configuration not stated),45%*
COc1ccccc1N1CCN(CC[C@H]2CN(C(=O)N3CCOCC3)CC[C@H]2CC(=O)O)CC1,33%*
O=S(=O)(c1cccnc1)N1CCOC(CCCc2ccccc2)C1 (configuration not stated),i
Nc1ncnc(Nc2ccc(Cl)cc2C(=O)c2ccccc2Cl)c1[N+](=O)[O-],i
N#Cc1c(N)sc2c1CCCC2,31%*
CCCOc1cccc(C(=O)Nc2ccccc2Cl)c1,i
Cc1nnc(C)c2c(C)n(C(C)c3ccccc3)c(C)c12 (configuration not stated),47%*
CCOc1ccc(-c2csc(-c3cc4cccc(OC)c4oc3=O)n2)cc1,i
Cc1cc([N+](=O)[O-])ccc1NC(=O)COc1ccc(C(C)C)cc1,i
CCOc1ccc(NC(=O)COc2ccc(OC)cc2)cc1,i
COc1ccccc1NC(=O)C1=C(C)Nc2nnnn2C1c1ccccc1Cl (configuration not stated),i
c1cc(CN2CCC(n3cc(C4CC4)nn3)CC2)co1,i
COc1ccccc1NC(=O)CSc1nc(O)cc(=O)n1-c1ccccc1C,i
